Measurements published in PubChem BioAssay (NCI).
The panel holds about 83,000 compounds, 20% with a hit somewhere; the sample as a whole holds those more often.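 Growth was measured after 48 h exposure to one concentration of compound in 96-well plates. Values under 10 count as active.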 Calls of active or inactive are those of the source.

These molecules were tested on T-47D breast (assay: NCI-60 one-dose screen, 48 h (100 = growth as untreated, 0 = no growth, -100 = all killed)). Conditions: 10 µM unless noted.

SMILES	growth
CC(C)=CCC[C@@H](C)[C@H]1CC[C@@]2(C)C3=C(CC[C@]12C)[C@@]1(C)CC[C@H](O)C(C)(C)[C@@H]1CC3	92.8% (inactive)
CCN(CC)CCN1CNC(=S)NC1	94.5% (inactive)
OC(CCN1CCCCC1)(c1ccccc1)c1ccccc1	103% (inactive)
C#CC(O)c1ccccc1 (configuration not stated)	99.9% (inactive)
CCNc1ncnc2[nH]ncc12	103% (inactive)
Nc1ccc(F)c(Cl)c1F	102% (inactive)
Clc1ccc(-c2noc(/C=C\c3ccccc3)n2)cc1	89% (inactive)
COC1OC(COC(C)=O)C(OC(C)=O)C(OC(C)=O)C1OC(C)=O (configuration not stated)	91.7% (inactive)
Cc1c(Cl)cccc1N=C=S	107% (inactive)
CCOc1ccc2c(c1)c(C)cc(C)[n+]2CC	69.5% (inactive)
Cc1cccnc1NC1OC(=O)c2ccccc21 (configuration not stated)	94.2% (inactive)
NS(=O)(=O)c1cc(=O)[nH]c(=O)[nH]1	113% (inactive)
COc1ccc2c(ccc[n+]2C)c1	102% (inactive)
CN1CCCN(C(c2ccccc2)c2ccc(Cl)cc2)CC1 (configuration not stated)	87.1% (inactive)
Clc1cccc(Cl)c1C1CSc2ccccc2N=C1c1ccccc1 (configuration not stated)	65.4% (inactive)
O=C(O)CSCC(=O)Nc1cc(C(F)(F)F)ccc1Cl	102% (inactive)
CC(=O)O[C@H]1CC[C@]2(C)C3=C(C(=O)C[C@H]2C1(C)C)[C@]1(C)CC[C@H]([C@H](C)CCC(=O)O)[C@@]1(C)CC3=O	91.5% (inactive)
C=COC(=O)C(C)(C)C	93.8% (inactive)
COc1cc(-c2ccc(NC(=O)CC(C)=O)c(OC)c2)ccc1NC(=O)CC(C)=O	108% (inactive)

SMILES	growth
CCCCCCCCCCCCCCCCCC(=O)NCCNC(=O)CCCCCCCCCCCCCCCCC	78.6% (inactive)
CCOc1ccc(C(=O)O)cc1	100% (inactive)
CCNCC(C)(C)O	104% (inactive)
Cc1ccc(S(=O)(=O)NC(=O)NCCSSCCNC(=O)NS(=O)(=O)c2ccc(C)cc2)cc1	105% (inactive)
O=C(O)Cc1ccc(Cl)cc1	117% (inactive)
ClCC(Cl)[C@@H]1CC2C=CC1C2 (some centres not stated)	98.8% (inactive)
CCOC(OCC)C(=O)c1ccccc1	103% (inactive)
O=C(CCl)Nc1ccccc1SCc1cc(Cl)cc2c1OCOC2	55.9% (inactive)
COc1cccc(C(=O)NNC(=O)c2cccc3ccccc23)c1	95.4% (inactive)
CC(C)N(CCCC#N)C(C)C	94.2% (inactive)
O=C(c1cccc(C(=O)c2ccc3c4c(cccc24)C(=O)N(c2ccccc2)C3=O)c1)c1ccc2c3c(cccc13)C(=O)N(c1ccccc1)C2=O	76.3% (inactive)
CC(c1ccccc1)N1C(=O)CSC1=S (configuration not stated)	63.4% (inactive)
O=C(OCc1ccccc1)n1nnc2ccccc21	106% (inactive)
Nc1ncc([N+](=O)[O-])cn1	103% (inactive)
O=C(O)C1CSC(c2ccccc2)N1 (configuration not stated)	101% (inactive)
Cc1ccc(O)c(N)c1	92.8% (inactive)
CN(C)c1ccc(O)c2c1CC1CC3C(N(C)C)C(=O)C(C(N)=O)=C(O)C3(O)C(=O)C1=C2O (configuration not stated)	50.5% (inactive)
Nc1c(O)c(S(=O)(=O)O)c(O)c2c1C(=O)c1ccccc1C2=O	23.5% (inactive)
